An excerpt weighted towards active compounds, which were near 3.1% of everything screened.
CF NFkB inh: inhibitors of PAF-induced NF-kB signaling, primary screen, cell-based, GFP fluorescence, uHTS. 360,000 compounds, 0.86% hits. KKLEB NF-kB-GFP reporter, GFP fluorescence overnight. inhibition, % at 5 µM;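 active means at least 50% inhibition at 5 µM, scaled per plate between neutral and stimulator controls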;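 further: PAF is a Pseudomonas aeruginosa culture filtrate used as stimulus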
MITF TRPM1 inh: inhibitors of MITF-dependent TRPM1 promoter reporter, primary screen, cell-based, SK-MEL-5, single point, luciferase. SK-MEL-5 TRPM1 promoter luciferase, 24 h. inhibition, % at 12.5 µM. 330,000 compounds, 0.83% hits;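 active means mean inhibition across replicates of 60% or more, whatever share of single replicates reaches that level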
HIF-2a inh: HIF-2a reporter inhibitors, primary screen, luminescence, 786-0 RCC cells; 786-0 RCC cells HIF-2a reporter, luciferase luminescence, overnight; 360,000 compounds, 0.72% hits; inhibition, % at 18.8 µM; AID 624352, 2012;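 active means inhibition of the luminescence signal of 40% or more relative to plate controls, in a single-dose primary screen at 18.75 µM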
KKLEB cytotox: cytotoxicity in KKLEB CF airway cells, primary screen, cytotoxicity control for CF NF-kB inhibitor project, cell-based, uHTS, fluorescence assay plates; activity change (cytotoxicity), % at 5 µM; 360,000 compounds, 0.36% hits; KKLEB CF airway cells viability, ATPlite luminescence, overnight; stronger effect = lower value; cells stimulated with P. aeruginosa culture filtrate;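 active means corrected activity change at or below -50% at 5 µM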
ABHD5-PLIN5 inh: ABHD5-PLIN5 interaction inhibitors, primary screen, cell lysate, split luciferase complementation, luminescence | Perilipin-5 (Homo sapiens) + 1-acylglycerol-3-phosphate O-acyltransferase ABHD5 (Homo … | Split G. princeps luciferase complementation, 4 h | inhibition, % at 4 µM | 360,000 compounds, 0.78% hits | AID 602281, 2012;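 active means inhibition above the mean inhibition across every tested compound plus 3 SD, cut at about 22% in these data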
Peg3 prom inh: Peg3 promoter-driven luciferase inhibitors, primary screen, cell-based, HeLa, luciferase luminescence; HeLa PEG-Prom luciferase reporter, overnight; 360,000 compounds, 1.7% hits; inhibition, % at 20 µM;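 active means inhibition of at least 50% at 20 µM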
CF NFkB inh conf: inhibitors of PAF-induced NF-kB signaling, retest, confirmation, cell-based, GFP fluorescence, single concentration; shares compounds with CF NFkB inh; KKLEB CF airway cells, overnight; inhibition, % at 5 µM; 1,300 compounds, 64% hits; AID 602472, 2012; in the data active means inhibition above about 40%;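 further: stimulus PAF is a Pseudomonas aeruginosa filtrate and not platelet activating factor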
ABHD5 PLIN5 conf: ABHD5-PLIN5 interaction inhibitors, confirmation, biochemical, luminescence; shares compounds with ABHD5-PLIN5 inh; inhibition, % at 4 µM; 2,200 compounds, 67% hits; in the data active means inhibition above about 23%
HNF4 counter: HNF4 dimerization inhibitors, counter-screen for ABHD5-PLIN5 interaction inhibitor project, biochemical, split-luciferase complementation, luminescence | shares compounds with ABHD5-PLIN5 inh | inhibition, % at 4 µM | 2,200 compounds, 77% hits | AID 651674, 2012;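 active means mean inhibition across replicate wells exceeding the computed hit threshold, cut at about 13% in these data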;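 further: light from luciferase halves that rejoin when HNF4 fusion proteins dimerize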
Mdm2 MdmX conf: retested Mdm2-MdmX interaction blockers, confirmation, cell-based, luminescence, single concentration, set 2 | shares compounds with HIF-2a inh | SaOS-2 split-luciferase Mdm2/MdmX complementation | inhibition, % at 8 µM | 740 compounds, 99% hits | AID 504601, 2011;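 active means mean inhibition of the luminescence signal across two replicates at or above 26 percent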
Hits are given with their value; . = inactive; / = no result given.

SMILES	CF NFkB inh	MITF TRPM1 inh	HIF-2a inh	KKLEB cytotox	ABHD5-PLIN5 inh	Peg3 prom inh	ABHD5 PLIN5 conf	HNF4 counter	others
COc1cc(/C=C2/SC(=Nc3ccc(O)cc3)NC2=O)cc(OC)c1O	.	.	.	.	.	.	/	/
C=CC(=O)Nc1cccc(Oc2ncnc3[nH]cc(-c4cnc5ccccc5c4)c23)c1	87	.	.	.	.	.	/	/	CF NFkB inh conf=79;Mdm2 MdmX conf=100
Cc1nc2sc(C(N)=O)c(N)c2c2c1CCCC2	70	.	.	.	.	.	/	/	CF NFkB inh conf=98;Mdm2 MdmX conf=92
Cn1c(=O)c(Nc2ccc(O)cc2)c2c3c(cccc31)C(=O)c1ccccc1-2	.	.	.	.	25	.	22	20
Clc1nssc1=Nc1nncs1	.	.	.	.	72.5	.	64.4	100.8
Cc1ccc(-c2csc(NC(=O)C[n+]3cc(-c4ccc(C)cc4)n4c3CCC4)n2)cc1	.	.	.	.	25	.	.	.
COc1ccc(C(C)=O)cc1CSc1nnc(Nc2c(C)cccc2C)s1	.	.	.	.	.	.	/	/
CC1(C)CC(=O)/C(=C\c2cccc([N+](=O)[O-])c2)C(C)(C)N1	.	.	.	.	26	.	37	44
Cc1ccccc1NC(=O)Cc1nc(COC(=O)c2ccc(S(C)(=O)=O)c([N+](=O)[O-])c2)cs1	77	73	.	.	27	101	35	42	CF NFkB inh conf=.;Mdm2 MdmX conf=100
Cc1c2cnn(CC(=O)N3CCOCC3)c(=O)c2c(C)n1Cc1ccc(F)cc1	.	/	.	.	.	.	/	/
CCOc1ccc(N(C(=O)CNC(=O)c2cccs2)C(C(=O)NCC2CCCO2)c2ccc(OC)c(OC)c2)cc1 (stereo not given)	.	.	.	.	.	.	/	/
CCN(CC)CCNC(=O)c1cn(CC)c2cc(N3CCN(C(=O)c4ccco4)CC3)c(F)cc2c1=O	.	.	.	.	.	.	/	/
CCOC(=O)CSc1nnc(NCC(=O)OC)c(=O)[nH]1	.	.	.	.	26	.	41	80
COc1cccc(-c2onc3ccc(C(C)=O)cc23)c1	.	.	.	.	.	.	/	/
CCOc1ccc(Nc2ncnc3ccc([N+](=O)[O-])cc23)cc1	75	.	.	.	.	.	/	/	CF NFkB inh conf=87;Mdm2 MdmX conf=87
CN(C)CCCN(C(=O)CCOc1ccccc1)c1nc2ccc(F)cc2s1	91.2	.	.	.	31.6	71.8	.	100.5	CF NFkB inh conf=69.4
C[C@H](CO)N1C[C@H](C)[C@H](CN(C)Cc2cncnc2)Oc2cc(Br)ccc2S1(=O)=O	.	/	.	.	.	.	/	/
C[C@@H](NC(=O)Cn1ccc(NC(=O)OCc2ccccc2)nc1=O)c1cccc2ccccc12	.	.	.	.	.	.	/	/
CC(C)n1c(=NC(=O)c2ccco2)c(C#N)cc2c(=O)n3ccccc3cc21	.	.	.	.	27	.	29	54
O=C(NCCC1=CCCCC1)c1cc(-c2ccccn2)nc2ccccc12	.	.	.	.	.	.	/	/
CCn1c(=O)c2sccc2n(Cc2cc(C(=O)OC)ccc2OC)c1=O	.	.	.	.	.	.	/	/
